Source: PubChem BioAssay
Rows were chosen to be rich in hits. Some 4.1% of all compounds tested hit in one or more screens of this group.
DAX1 inh-1 = DAX1 (NR0B1) inhibitors, primary screen, cell-based, HEK293, Gal4-DAX1, luciferase luminescence; inhibition, % at 6.75 µM; actives 0.99% (n = 340,000); Nuclear receptor subfamily 0 group B member 1 (Homo sapiens), P51843; HEK293 Gal4-DAX1 luciferase reporter;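 active = inhibition above the mean over all tested compounds plus 3 SD, cut at about 4.2% in these data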;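 note: 0% = DAX1-transfected cells with DMSO and 100% = empty-vector control cells with DMSO; inhibition shows as a rise in luminescence from relieved DAX1 repression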
DAX1 inh-2 = DAX1 (NR0B1) inhibitors on StAR promoter, primary screen, cell-based, luminescence, SF-1 (NR5A1), full-length DAX-1. HEK293T StAR-luciferase reporter, SF-1/DAX-1 repression relief. inhibition, % at 6.8 µM. actives 1.1% (n = 370,000). AID 652010, 2013;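 active = inhibition above the mean over all tested compounds plus 3 SD, cut at about 3.6% in these data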;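 note: 0% = DAX-1 cells with DMSO and 100% = cells lacking DAX-1 with DMSO; higher inhibition means more luminescence from relief of DAX-1 repression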
hcDAF-12 act = H. contortus DAF-12 nuclear receptor activators, primary screen, cell-based, luminescence, HEK293, lit1-tk-luc reporter. HEK293 hcDAF-12 lit1-tk-luc reporter; 0% DMSO, 100% Δ7-dafachronic acid. activation, % at 6.8 µM. actives 1.4% (n = 370,000). AID 652067, 2013;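 active = activation above the mean of all tested compounds plus 3 SD, cut at about 5.5% in these data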;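 note: 100% = response to 3 µM Δ7-dafachronic acid high control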
hgDAF12 agonist = H. glycines DAF-12 receptor agonists, primary screen, cell-based, luminescence, HEK293, GAL4 fusion, UAS-luciferase; Nuclear hormone receptor DAF-12 (Heterodera glycines), GAL4 fusion; HEK293 GAL4-hgDAF12 UAS-luciferase reporter, agonist luminescence; normalized to butyrate control; activation, % at 6.8 µM; actives 1.8% (n = 370,000); AID 687014, 2013;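 active = activation above a cutoff set at the mean of all screened compounds plus 3 SD, cut at about 10% in these data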;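 note: 0% = DMSO wells and 100% = sodium butyrate wells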
ssDAF-12 act = S. stercoralis DAF-12 nuclear receptor activators, primary screen, cell-based, luminescence, HEK293, GRIP1 co-expression, lit1-tk-luc. actives 1% (n = 370,000). HEK293 ssDAF-12/GRIP1 lit1-tk-luc reporter; % of 3 µM dafachronic acid response. activation, % at 6.8 µM. Nuclear hormone receptor DAF-12 (Strongyloides stercoralis). AID 652126, 2013;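 active = activation above the mean over all tested compounds plus 3 SD, cut at about 0.9% in these data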;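 note: 0% = DMSO-only wells and 100% = 3 µM delta7-dafachronic acid wells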
DAX1 inh confirm = DAX1 (NR0B1) inhibitors relieving SF-1 repression, confirmation, cell-based, luminescence, HEK293T, full-length DAX-1, SF-1 activated StAR promoter | shares compounds with DAX1 inh-2 | HEK293T StAR-promoter luciferase reporter, SF-1/DAX-1 repression | inhibition, % at 6.8 µM | actives 87% (n = 2,400);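 active = inhibition above the average of every tested compound plus 3 SD, cut at about 3.8% in these data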;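 note: 0% = DAX-1 cells with DMSO and 100% = no DAX-1 control cells with DMSO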
SF1 AF2mut Luc = StAR reporter signal changes without DAX1, counter-screen for DAX1 inhibitor project, cell-based, luminescence, AF-2 mutant SF-1, transactivation; shares compounds with DAX1 inh-2; HEK293 StAR-luciferase, SF-1 AF2 mutant; inhibition, % at 6.8 µM; actives 78% (n = 2,400);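 active = inhibition above the mean of all tested compounds plus 3 SD, cut at about 3% in these data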;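 note: 0% = DAX-1 transfected cells with DMSO and 100% = cells without DAX-1 with DMSO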
LXRb hcDAF ctr = LXR agonists, Gal4 luciferase reporter, confirmation, counter-screen for hcDAF-12 agonist project, cell-based, luminescence, HEK293, H. contortus campaign; AID 743027, 2013; HEK293 Gal4-LXR tk-luc reporter, 24 h; normalized: DMSO 0%, positive control 100%; 3,400 tested, under 10 active; shares compounds with hcDAF-12 act; activation, % at 6.8 µM;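 active = mean percent activation of the reporter above a cutoff set as the average over tested compounds plus their standard deviation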
Target sequence (P55055 whole entry, looked up, the tested form may be a part): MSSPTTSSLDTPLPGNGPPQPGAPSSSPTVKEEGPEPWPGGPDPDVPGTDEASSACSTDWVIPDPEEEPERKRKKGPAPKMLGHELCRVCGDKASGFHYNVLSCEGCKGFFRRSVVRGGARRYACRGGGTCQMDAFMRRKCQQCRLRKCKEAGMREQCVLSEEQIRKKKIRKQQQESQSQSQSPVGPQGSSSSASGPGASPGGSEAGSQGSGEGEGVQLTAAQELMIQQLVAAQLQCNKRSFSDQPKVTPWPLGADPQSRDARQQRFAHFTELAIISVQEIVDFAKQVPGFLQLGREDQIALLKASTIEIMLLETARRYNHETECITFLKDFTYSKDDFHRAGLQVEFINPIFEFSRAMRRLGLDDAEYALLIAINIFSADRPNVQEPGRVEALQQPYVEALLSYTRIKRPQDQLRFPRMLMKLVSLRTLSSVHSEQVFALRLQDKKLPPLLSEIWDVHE
hcDAF12 conf = H. contortus DAF-12 receptor agonists, confirmation, cell-based, luminescence, HEK293, lit1-tk-luc, triplicate; activation, % at 6.8 µM; actives 61% (n = 3,400); HEK293 hcDAF-12 lit1-tk-luc reporter; % of Δ7-dafachronic acid response; shares compounds with hcDAF-12 act;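 active = mean activation across triplicate tests above the threshold derived from the earlier primary screen, cut at about 5.5% in these data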;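 note: 0% = DMSO only wells and 100% = 3 µM Δ7-dafachronic acid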
The depositor's hits bear a star.

`CCCCNC(=O)C[C@H]1C[C@@]2(C(=O)OC)C(=C[C@H](C(C)C)O[C@@H]2C2CC2)N(Cc2ccc3c(c2)OCO3)C1=O` gave DAX1 inh-2 0.3, hcDAF-12 act -2.6, hgDAF12 agonist -2.2 and ssDAF-12 act -2.0.
For COc1cccc(C(=O)N[C@H](C(=O)N2CCC[C@H]2C(=O)NCCc2ccccc2Cl)c2ccccc2)c1 the results were DAX1 inh-2 -0.8, hcDAF-12 act 0.5, hgDAF12 agonist -1.8 and ssDAF-12 act -1.6.
Screening Clc1ccc(C=Cc2ccccn2)c(Cl)c1 returned DAX1 inh-1 2.3, DAX1 inh-2 7.9*, hcDAF-12 act 8.2*, hgDAF12 agonist 12.9*, ssDAF-12 act 1.2*, DAX1 inh confirm 11.6*, SF1 AF2mut Luc 6.8*, LXRb hcDAF ctr 1.2 and hcDAF12 conf 14.8*.
For Cc1ccc(NC(=O)Nc2ccc3c(c2)OCO3)cc1F the results were DAX1 inh-1 0.3, DAX1 inh-2 7.5*, hcDAF-12 act 8.0*, hgDAF12 agonist 10.7*, ssDAF-12 act 0.5, DAX1 inh confirm 11.9*, SF1 AF2mut Luc 9.6*, LXRb hcDAF ctr 1.4 and hcDAF12 conf 4.0.
`Cc1ccc2c(c1)N(CCCC(=O)NCc1ccc(F)cc1)C(=O)CO2` gave DAX1 inh-2 0.3, hcDAF-12 act -1.3, hgDAF12 agonist 1.6 and ssDAF-12 act -1.6.
`Cn1c(/C=C/c2ccccc2)nc2ccccc21` gave DAX1 inh-1 -3.5, DAX1 inh-2 4.6*, hcDAF-12 act 9.0*, hgDAF12 agonist 11.5*, ssDAF-12 act 0.1, DAX1 inh confirm 6.6*, SF1 AF2mut Luc 2.2, LXRb hcDAF ctr 1.4 and hcDAF12 conf 13.9*.
For O=C(N/N=C/c1c[nH]c2ccccc12)c1ccn[nH]1 the results were DAX1 inh-1 0.8, DAX1 inh-2 0.8, hcDAF-12 act 9.9*, hgDAF12 agonist 11.8*, ssDAF-12 act 0.2, LXRb hcDAF ctr -0.2 and hcDAF12 conf 2.5.
For CCCCOCCCNC(=O)C[C@H]1C[C@@]2(C(=O)OC)C(=C[C@H](C3CCCC3)O[C@@H]2C)N(CCc2ccc(OC)c(OC)c2)C1=O the results were DAX1 inh-2 0.8, hcDAF-12 act -1.5, hgDAF12 agonist 2.8 and ssDAF-12 act -0.9.
Screening COC(=O)[C@@H](Cc1ccc(O)cc1)NC(=O)[C@H]1O[C@@H](n2cnc3c(=O)[nH]c(N)nc32)[C@H](O)[C@@H]1O returned DAX1 inh-2 1.3, hcDAF-12 act 0.1, hgDAF12 agonist -0.5 and ssDAF-12 act 0.1.
